# Data taken from the supplement of paper PMC11732987, “Enantioselective OTUD7B fragment discovery through chemoproteomics screening and high-throughput optimisation” (Communications Chemistry, 2025).
# Unmarked numbers belong to inactive results.
# What was measured:
# Test in all cases: log2 ratio of Biotin-Ahx-Ub-VS probe labelling (fragment/DMSO); higher = less target engagement (more negative = stronger competition), active = hit call of the paper (q ≤ 0.05, log2 ratio ≤ -1)
# Conditions in all cases: compound concentration: 200 uM; treatment time: 3 h
# [1] = molecular target: T1, ALG13 (UniProt Q9NP73)
# T1 sequence (whole entry): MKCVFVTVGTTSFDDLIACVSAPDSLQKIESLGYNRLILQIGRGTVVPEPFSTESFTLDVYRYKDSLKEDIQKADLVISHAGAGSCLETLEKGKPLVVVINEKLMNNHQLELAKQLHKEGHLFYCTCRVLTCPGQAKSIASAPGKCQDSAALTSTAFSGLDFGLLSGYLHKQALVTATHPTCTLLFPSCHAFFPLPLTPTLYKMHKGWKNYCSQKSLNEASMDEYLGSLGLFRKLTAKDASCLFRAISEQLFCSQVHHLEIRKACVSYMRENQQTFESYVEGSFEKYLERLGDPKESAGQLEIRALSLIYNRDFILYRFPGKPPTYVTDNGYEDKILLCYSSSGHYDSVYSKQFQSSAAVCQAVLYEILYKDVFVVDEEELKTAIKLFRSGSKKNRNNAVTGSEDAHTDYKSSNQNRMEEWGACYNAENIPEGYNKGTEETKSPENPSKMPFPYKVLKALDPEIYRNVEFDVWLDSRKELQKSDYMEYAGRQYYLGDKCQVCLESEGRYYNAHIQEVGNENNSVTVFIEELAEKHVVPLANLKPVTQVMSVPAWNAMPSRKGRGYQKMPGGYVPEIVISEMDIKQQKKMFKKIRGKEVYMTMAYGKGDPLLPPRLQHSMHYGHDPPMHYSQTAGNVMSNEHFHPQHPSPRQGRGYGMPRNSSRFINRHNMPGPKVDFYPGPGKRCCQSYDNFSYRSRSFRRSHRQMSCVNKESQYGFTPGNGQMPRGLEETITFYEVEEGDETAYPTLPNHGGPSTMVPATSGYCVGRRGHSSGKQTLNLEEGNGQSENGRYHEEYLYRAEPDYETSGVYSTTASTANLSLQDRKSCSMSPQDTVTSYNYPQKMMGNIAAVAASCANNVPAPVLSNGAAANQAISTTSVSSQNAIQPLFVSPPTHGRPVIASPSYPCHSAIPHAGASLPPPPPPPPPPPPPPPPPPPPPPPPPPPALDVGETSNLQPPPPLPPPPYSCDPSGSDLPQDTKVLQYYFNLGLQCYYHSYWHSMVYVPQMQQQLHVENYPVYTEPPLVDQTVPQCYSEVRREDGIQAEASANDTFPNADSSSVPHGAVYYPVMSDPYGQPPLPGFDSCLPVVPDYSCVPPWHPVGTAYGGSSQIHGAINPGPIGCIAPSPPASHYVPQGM
# Procedure, shortened: (§1)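 Global-median-normalised Spectronaut label-free quantities were compared by unpaired t-test, and values are average log2 ratios of fragment over vehicle. Only proteins with ≥2 unique peptides were used. HEK293T lysate (495 µg per sample) was treated in triplicate with fragment at 200 µM or vehicle for 3 h and then with Biotin-Ahx-Ub-VS at 0.5 µM final for 1 h. Labelled DUBs were then NeutrAvidin-enriched, digested with LysC and trypsin, and run by diaPASEF LC-MS/MS.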
# [2] = molecular target: ATXN3 (UniProt P54252)
# ATXN3, sequence (P54252 whole entry): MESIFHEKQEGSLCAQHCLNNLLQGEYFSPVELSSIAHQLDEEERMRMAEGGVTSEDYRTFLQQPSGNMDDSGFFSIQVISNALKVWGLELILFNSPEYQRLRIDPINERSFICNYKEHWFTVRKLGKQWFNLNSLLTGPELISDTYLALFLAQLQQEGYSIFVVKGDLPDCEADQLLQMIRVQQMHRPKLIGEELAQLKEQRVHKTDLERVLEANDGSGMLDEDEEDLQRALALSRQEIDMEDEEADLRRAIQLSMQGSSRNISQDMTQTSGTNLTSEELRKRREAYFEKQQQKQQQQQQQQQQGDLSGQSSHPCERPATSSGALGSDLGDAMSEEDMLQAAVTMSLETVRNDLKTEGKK
# Procedure, shortened: as §1
# [3] = molecular target: T2, BAP1 (UniProt Q92560)
# T2 sequence (whole entry): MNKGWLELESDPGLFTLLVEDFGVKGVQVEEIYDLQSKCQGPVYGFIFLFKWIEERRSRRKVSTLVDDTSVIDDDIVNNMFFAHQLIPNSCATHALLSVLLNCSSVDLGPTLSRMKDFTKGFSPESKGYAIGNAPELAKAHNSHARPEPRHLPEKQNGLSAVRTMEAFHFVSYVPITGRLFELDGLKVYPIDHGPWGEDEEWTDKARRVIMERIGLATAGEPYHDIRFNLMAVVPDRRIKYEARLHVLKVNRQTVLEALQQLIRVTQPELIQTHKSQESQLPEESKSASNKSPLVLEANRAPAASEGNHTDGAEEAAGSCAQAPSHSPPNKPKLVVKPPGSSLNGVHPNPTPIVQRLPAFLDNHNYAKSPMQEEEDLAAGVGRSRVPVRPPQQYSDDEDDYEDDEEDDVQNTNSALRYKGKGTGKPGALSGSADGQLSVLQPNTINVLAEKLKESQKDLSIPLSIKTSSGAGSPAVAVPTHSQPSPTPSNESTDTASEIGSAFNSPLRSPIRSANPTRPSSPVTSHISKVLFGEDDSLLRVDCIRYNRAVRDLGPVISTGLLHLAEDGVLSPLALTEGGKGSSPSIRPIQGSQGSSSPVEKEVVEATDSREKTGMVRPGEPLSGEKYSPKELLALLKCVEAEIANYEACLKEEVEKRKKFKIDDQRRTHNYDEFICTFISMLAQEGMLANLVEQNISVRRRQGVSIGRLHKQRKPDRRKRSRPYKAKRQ
# Procedure, shortened: as §1
# [4] = molecular target: EIF3F (UniProt O00303)
# EIF3F, sequence (O00303 whole entry): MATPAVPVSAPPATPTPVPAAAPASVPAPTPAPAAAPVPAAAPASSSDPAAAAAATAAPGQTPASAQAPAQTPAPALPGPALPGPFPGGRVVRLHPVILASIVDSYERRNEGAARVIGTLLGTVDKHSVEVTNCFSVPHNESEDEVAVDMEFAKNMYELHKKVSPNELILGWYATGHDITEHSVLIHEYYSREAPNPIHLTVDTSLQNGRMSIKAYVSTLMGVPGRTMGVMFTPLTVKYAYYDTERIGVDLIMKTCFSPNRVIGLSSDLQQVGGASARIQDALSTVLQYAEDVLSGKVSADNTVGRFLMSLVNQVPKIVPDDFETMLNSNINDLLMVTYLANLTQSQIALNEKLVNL
# Procedure, shortened: as §1
# [5] = molecular target: EIF3H (UniProt O15372)
# EIF3H, sequence (O15372 whole entry): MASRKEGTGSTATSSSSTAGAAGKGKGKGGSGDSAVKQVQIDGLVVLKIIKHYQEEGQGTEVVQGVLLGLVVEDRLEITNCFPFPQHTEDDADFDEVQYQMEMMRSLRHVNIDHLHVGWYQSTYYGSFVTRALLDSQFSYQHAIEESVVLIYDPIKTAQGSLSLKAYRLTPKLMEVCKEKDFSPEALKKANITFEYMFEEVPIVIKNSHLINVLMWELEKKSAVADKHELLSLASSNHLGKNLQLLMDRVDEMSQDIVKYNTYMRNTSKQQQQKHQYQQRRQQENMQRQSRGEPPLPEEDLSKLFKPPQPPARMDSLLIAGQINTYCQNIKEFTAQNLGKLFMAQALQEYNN
# Procedure, shortened: as §1
# [6] = molecular target: T3, FAM105A (UniProt Q9NUU6)
# T3 sequence (whole entry): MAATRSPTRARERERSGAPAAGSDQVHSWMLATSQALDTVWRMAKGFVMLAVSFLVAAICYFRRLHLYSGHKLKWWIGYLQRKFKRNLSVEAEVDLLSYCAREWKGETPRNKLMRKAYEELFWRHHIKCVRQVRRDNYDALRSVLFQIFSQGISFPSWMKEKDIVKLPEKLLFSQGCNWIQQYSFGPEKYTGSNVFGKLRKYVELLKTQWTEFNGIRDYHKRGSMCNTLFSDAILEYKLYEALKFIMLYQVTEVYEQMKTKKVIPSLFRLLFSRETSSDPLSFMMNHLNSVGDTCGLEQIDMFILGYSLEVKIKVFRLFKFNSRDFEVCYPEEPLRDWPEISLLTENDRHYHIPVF
# Procedure, shortened: as §1
# [7] = molecular target: OTUB1 (UniProt Q96FW1)
# OTUB1, sequence (Q96FW1 whole entry): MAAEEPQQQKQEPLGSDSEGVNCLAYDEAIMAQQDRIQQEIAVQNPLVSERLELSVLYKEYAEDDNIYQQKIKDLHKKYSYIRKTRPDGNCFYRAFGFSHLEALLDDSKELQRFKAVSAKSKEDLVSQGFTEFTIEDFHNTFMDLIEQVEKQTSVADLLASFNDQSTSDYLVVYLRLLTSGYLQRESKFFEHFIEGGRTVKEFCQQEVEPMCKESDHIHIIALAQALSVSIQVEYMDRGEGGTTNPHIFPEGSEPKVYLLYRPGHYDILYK
# Procedure, shortened: as §1
# [8] = molecular target: T4, OTUD4 (UniProt Q01804)
# T4 sequence (whole entry): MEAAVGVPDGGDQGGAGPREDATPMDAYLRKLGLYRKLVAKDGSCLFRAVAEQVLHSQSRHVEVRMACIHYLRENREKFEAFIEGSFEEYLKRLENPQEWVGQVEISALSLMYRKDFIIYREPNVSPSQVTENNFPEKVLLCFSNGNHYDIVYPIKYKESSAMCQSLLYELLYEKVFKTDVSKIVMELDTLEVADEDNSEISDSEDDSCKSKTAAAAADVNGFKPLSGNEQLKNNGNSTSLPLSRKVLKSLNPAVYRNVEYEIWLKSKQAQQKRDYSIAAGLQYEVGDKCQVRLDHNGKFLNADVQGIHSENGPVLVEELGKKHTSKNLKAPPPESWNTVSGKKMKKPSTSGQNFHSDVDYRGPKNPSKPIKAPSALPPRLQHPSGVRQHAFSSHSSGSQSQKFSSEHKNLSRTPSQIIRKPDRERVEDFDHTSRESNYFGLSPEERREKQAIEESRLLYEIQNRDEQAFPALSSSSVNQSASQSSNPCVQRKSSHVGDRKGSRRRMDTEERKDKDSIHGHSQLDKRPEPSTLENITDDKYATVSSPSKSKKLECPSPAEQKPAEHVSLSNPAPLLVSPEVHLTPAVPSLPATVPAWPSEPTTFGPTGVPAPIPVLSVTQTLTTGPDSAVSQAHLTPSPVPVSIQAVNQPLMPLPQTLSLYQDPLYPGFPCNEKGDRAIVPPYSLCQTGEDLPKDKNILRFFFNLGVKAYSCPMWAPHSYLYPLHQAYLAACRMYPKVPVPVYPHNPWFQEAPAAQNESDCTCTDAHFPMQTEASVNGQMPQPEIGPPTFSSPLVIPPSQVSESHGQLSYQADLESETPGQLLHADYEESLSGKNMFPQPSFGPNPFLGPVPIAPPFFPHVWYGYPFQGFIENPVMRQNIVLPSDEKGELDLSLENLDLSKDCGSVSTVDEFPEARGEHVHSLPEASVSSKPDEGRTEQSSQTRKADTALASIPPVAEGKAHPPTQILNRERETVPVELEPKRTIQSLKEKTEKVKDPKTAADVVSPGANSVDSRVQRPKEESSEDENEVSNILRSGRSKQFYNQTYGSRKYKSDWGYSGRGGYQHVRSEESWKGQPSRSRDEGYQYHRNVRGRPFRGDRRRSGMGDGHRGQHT
# Procedure, shortened: as §1
# [9] = molecular target: T5, OTUD5 (UniProt Q96G74)
# T5 sequence (whole entry): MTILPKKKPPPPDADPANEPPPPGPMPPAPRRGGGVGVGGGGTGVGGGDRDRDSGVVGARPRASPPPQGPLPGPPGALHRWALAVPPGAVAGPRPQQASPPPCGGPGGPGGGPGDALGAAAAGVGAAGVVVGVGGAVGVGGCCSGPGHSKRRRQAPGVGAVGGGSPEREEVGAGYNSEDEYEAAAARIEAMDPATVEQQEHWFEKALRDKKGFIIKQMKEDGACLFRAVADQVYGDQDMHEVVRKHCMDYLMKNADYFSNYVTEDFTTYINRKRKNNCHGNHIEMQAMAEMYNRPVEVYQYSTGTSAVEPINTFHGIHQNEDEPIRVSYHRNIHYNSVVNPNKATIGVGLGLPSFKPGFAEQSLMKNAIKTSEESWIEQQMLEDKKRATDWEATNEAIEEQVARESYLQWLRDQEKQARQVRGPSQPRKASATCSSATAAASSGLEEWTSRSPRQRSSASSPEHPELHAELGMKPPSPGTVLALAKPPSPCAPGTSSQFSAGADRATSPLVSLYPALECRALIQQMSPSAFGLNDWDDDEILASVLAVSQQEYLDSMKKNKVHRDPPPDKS
# Procedure, shortened: as §1
compound,measurement,setting,value
C[C@@H](NC(=O)CCl)c1cccc(C#N)c1,log2 ratio of Biotin-Ahx-Ub-VS probe labelling,[1],0.118
same,log2 ratio of Biotin-Ahx-Ub-VS probe labelling,[2],-0.463
same,log2 ratio of Biotin-Ahx-Ub-VS probe labelling,[3],-2.8 (active)
same,log2 ratio of Biotin-Ahx-Ub-VS probe labelling,[4],-0.345
same,log2 ratio of Biotin-Ahx-Ub-VS probe labelling,[5],0.144
same,log2 ratio of Biotin-Ahx-Ub-VS probe labelling,[6],0.148
same,log2 ratio of Biotin-Ahx-Ub-VS probe labelling,[7],-0.229
same,log2 ratio of Biotin-Ahx-Ub-VS probe labelling,[8],-0.372
same,log2 ratio of Biotin-Ahx-Ub-VS probe labelling,[9],-0.284
